BL2 CD40 inh = CD40 pathway inhibition in BL2 cells | AID 1053188 | inhibition, % at 10 µM | actives 0.94% (n = 83,000) | BL2 NF-kB luciferase reporter, CD40L-induced, 4 h;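 active = mean inhibition of at least 50% with a set share of replicates also reaching that level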
Hits are given with their value; 0 = inactive; [ ] = another dose, or the depositor's remark. The entries come from a sample that favours hits as a whole.

SMILES	BL2 CD40 inh
COc1cccc(NC(=O)C[C@@H]2CC[C@H]3[C@@H](COc4ccc(NC(=O)C5CCCC5)cc4C(=O)N3C)O2)c1	0
NCC[C@H]1CC[C@H](NC(=O)NC2CCCCC2)[C@H](CO)O1	0
C/C=C/c1ccccc1[C@@H]1[C@@H](C#N)N(C(C)=O)[C@H]1CO	0
COc1ccc(C(=O)Nc2cccc(OC(=O)c3ccco3)c2)cc1	0
O=C1C[C@@H](c2ccccc2)C(=O)N[C@@H](c2ccccc2)C/C=C\C[C@H](c2ccccc2)N1	0
Cc1ccc(-n2ncc3c(N4CCN(c5ccccc5)CC4)ncnc32)c(C)c1	0
COc1cccc(CN(C)C[C@H]2OCc3ccccc3-c3ccccc3C(=O)N([C@H](C)CO)C[C@H]2C)c1	0
O=C(Nc1cccc(Cl)c1)N[C@@H]1CC[C@@H](CCNC(=O)C2CCCC2)O[C@@H]1CO	0
COc1ccc(-n2c(C)c3c(C)nnc(C)c3c2C)cc1OC	0
Cc1sc2ncnc(SCC#N)c2c1C	0
CCCCn1c(NC(C)=O)c(C#N)c2nc3ccccc3nc21	0
CN(C)CC(=O)Nc1ccc2c(c1)[C@H]1C[C@@H](CC(=O)NCc3cccc(F)c3)O[C@@H](CO)[C@H]1O2	0
Cn1cnc(S(=O)(=O)N2CC[C@@H]3[C@H]2c2cc(C4=CCCCC4)ccc2N[C@@H]3CO)c1	0
COc1cccc(-c2ccc(C3[C@@H]4CN(C(=O)Cc5ccccc5)C[C@H]3N4)cc2)c1 (some centres not stated)	0
C[C@@H]1CCCCO[C@@H](CN(C)C(=O)C2CCCCC2)[C@@H](C)CN([C@H](C)CO)C(=O)c2cc(NS(=O)(=O)c3ccccc3)ccc2O1	67[25 µM]
COc1ccc(-c2cc(NC=O)c3ncc(-c4cccc(C(=O)N(C)C)c4)n3c2)cn1	0
CCCNC(=O)c1cc2c(c(-c3cccc(-c4cc5ccccc5o4)c3)n1)[C@H](CCO)N(C(=O)NC(C)C)C2	56[25 µM]
COc1ccc(/C=N\n2nnc3ccccc32)cc1	58
C/C=C/c1ccccc1[C@H]1[C@@H](CO)N(C(=O)CN2CCOCC2)[C@H]1C#N	0
CCOC(=O)c1c(-c2ccc(C)o2)csc1NC(=O)CN1CCCCC1	63
CCN1CCN(c2nc(-c3ccccn3)nc3ccccc23)CC1	0
CC(=O)Nc1ccc2c(c1)CC(=O)N(C)C[C@@H](C)[C@@H](CN(C)C(=O)NC(C)C)O2	0
Cc1sc2ncnc(Sc3nnnn3-c3ccccc3)c2c1C	47
COc1cccc2sc(N3CCN(c4nc5ccccc5s4)CC3)nc12	0
CCNC(=O)c1cc2c(c(-c3cccc(-c4cc5ccccc5o4)c3)n1)[C@@H](CCO)N(C(=O)NC(C)C)C2	0
SMILES	BL2 CD40 inh
O=C(Nc1ccccc1)N1CC(=O)N2[C@H](CO)[C@@H](c3ccc(C#CC4CCCCC4)cc3)[C@H]2C1	54[25 µM]
C[C@@H]1CN([C@H](C)CO)C(=O)c2c(c3ccccc3n2C)-c2ccccc2CO[C@H]1CN(C)C(=O)[C@@H]1CCCN1C	0
O=C(Cn1ncc(Cl)c(Cl)c1=O)NC1CCCCC1	97
CC1CCC(NC(=O)COC(=O)CSc2ccc(C(N)=O)cc2[N+](=O)[O-])CC1 (configuration not stated)	0
COc1cc(NC(=O)c2ccc(-c3c(C)noc3C)c3ccoc23)cc(OC)c1OC	0
COc1ccc(S(=O)(=O)Nc2ccc3c(c2)C(=O)N([C@@H](C)CO)C[C@@H](C)[C@@H](CN(C)Cc2ccc(C(F)(F)F)cc2)OCCCC[C@H](C)O3)cc1	73[25 µM]
O=C(Nc1cccc(F)c1)N1C[C@@H]2[C@H](c3ccccc31)[C@H](CO)N2C(=O)c1cccnc1	0
O=C1CCCCn2nncc2COC[C@H](Cc2ccccc2)N1	0
COc1ccc(S(=O)(=O)Nc2ccc3c(c2)C(=O)N([C@@H](C)CO)C[C@H](C)[C@H](CN(C)Cc2ccc(C(F)(F)F)cc2)OCCCC[C@H](C)O3)cc1	58.7[25 µM]
NC1=NC2(CCCCC2)n2c(nc3ccccc32)N1	0
CCC(=O)N1[C@H](C(=O)N2CCCCC2)[C@@H](CO)[C@@H]2Cn3c(ccc(-c4cccc(F)c4)c3=O)[C@@H]21	0
O=C(Cc1ccncc1)NCC[C@@H]1CC[C@@H](NC(=O)C2CCCC2)[C@@H](CO)O1	0
CN(C)c1ccc(C(=O)c2ccccc2C(=O)O)cc1[N+](=O)[O-]	0
CN1C(=O)c2cc(NC(=O)C3CC3)ccc2OC[C@H]2O[C@H](CC(=O)O)CC[C@@H]21	0
C[C@H](CO)N1C[C@H](C)[C@@H](CN(C)Cc2ccc(Oc3ccccc3)cc2)Oc2c(NC(=O)c3ccncc3)cccc2C1=O	0
C[C@H](CO)N1C[C@H](C)[C@@H](CN(C)Cc2ccc(Oc3ccccc3)cc2)Oc2c(NC(=O)CCC(F)(F)F)cccc2C1=O	70[25 µM]
C[C@@H]1CN([C@H](C)CO)C(=O)c2c(c3ccccc3n2C)-c2ccccc2CO[C@H]1CN(C)S(=O)(=O)c1ccc([N+](=O)[O-])cc1	0
C[C@@H]1CN([C@H](C)CO)C(=O)Cc2cc(NS(=O)(=O)c3ccc(F)cc3)ccc2O[C@H]1CN(C)Cc1ccncc1	0
c1ccc(CN2CCN(c3nc(-c4ccccn4)nc4ccccc34)CC2)cc1	0
O=C(Nc1cccc(Cl)c1)N1[C@@H]2CNC[C@H]1C2c1ccc(/C=C/c2ccccc2)cc1 (some centres not stated)	0
C[C@@H]1CN([C@H](C)CO)C(=O)c2cc(NC(=O)Cc3ccccc3)ccc2O[C@@H]1CN(C)Cc1ccc(Oc2ccccc2)cc1	0
CO[C@@H](C(=O)N(C)C[C@@H]1OCc2ccccc2-c2c(n(C)c3ccccc23)C(=O)N([C@@H](C)CO)C[C@H]1C)c1ccccc1	0
O=C(NC1CCCC1)[C@H]1[C@H](CO)[C@H]2Cn3c(ccc(C4=CCCC4)c3=O)[C@@H]1N2C(=O)c1ccccc1	0
C[C@H]1CN([C@@H](C)CO)C(=O)c2ccccc2-c2ccccc2CO[C@H]1CN(C)Cc1ccc(Oc2ccccc2)cc1	59[25 µM]
O=C(C[C@@H]1C[C@@H]2c3cc(NC(=O)C4CCOCC4)ccc3O[C@@H]2[C@H](CO)O1)NC1CCCC1	0
SMILES	BL2 CD40 inh
C[C@H]1CN([C@@H](C)CO)C(=O)c2c(c3ccccc3n2C)-c2ccccc2CO[C@H]1CN(C)C(=O)Nc1ccccc1C(F)(F)F	59[25 µM]
CC(C)NC(=O)N1C[C@@H]2C(c3ccc(Br)cc3)[C@H](C1)N2Cc1ccc(F)cc1 (some centres not stated)	0
Cc1noc(C)c1NC(=O)N(C)C[C@@H]1OCCCC[C@H](C)Oc2ccc(NC(=O)Nc3ccc(C(F)(F)F)cc3)cc2C(=O)N([C@@H](C)CO)C[C@@H]1C	0
CN(C)C(=O)[C@@H]1[C@@H](CO)[C@@H]2Cn3c(ccc(C4=CCCC4)c3=O)[C@@H]2N1C(=O)Cc1cccnc1	0
O=C(Nc1ccc(C(F)(F)F)cc1)Nc1ccc2c(c1)[C@H]1C[C@@H](CC(=O)N3CCc4ccccc4C3)O[C@@H](CO)[C@H]1O2	65[25 µM]
CC(=O)N(C)C[C@@H]1Oc2ccc(NS(C)(=O)=O)cc2CC(=O)N(C)C[C@H]1C	0
COc1ccc(-c2ccc3c(c2)[C@@H]2[C@@H](CCN2C(=O)Cc2ccccn2)[C@@H](CO)N3C)cc1	0
COc1ccccc1NC(=O)N1C[C@H]2[C@@H](c3ccccc31)[C@@H](CO)N2C(=O)C1CC1	0
O=C(Cc1cccnc1)N1CC(=O)N2[C@H](CO)[C@H](c3ccc(/C=C/c4ccccc4)cc3)[C@@H]2C1	0
CCOC(=O)C1CCCN(CCC(C)c2ccccc2)C1 (configuration not stated)	0

Source: PubChem
